Measurements reported in PubChem BioAssay (NCATS).
Records with an inconclusive call do not appear. Active and inactive are the calls of the source. Unless noted, the call rests on the fitted dose curve; in most records, active means well fitted curve in the direction sought with a large enough effect; inconclusive means small, poorly fitted or top-dose-only effect, or another doubt; inactive means no such curve, though single readings can be large; an effect the other way counts as inactive or inconclusive.

Experiments:
[1] = biological target: Lysosomal acid glucosylceramidase (Homo sapiens) (UniProt P04062); assay: Glucocerebrosidase-p2 (AID 348; in the data active means potency below about 10 µM; further: potency means the concentration at half of the fitted maximal effect); conditions: purified GBA, blue fluorogenic substrate, 40 min
Lysosomal acid glucosylceramidase (Homo sapiens), sequence (P04062 whole entry, looked up): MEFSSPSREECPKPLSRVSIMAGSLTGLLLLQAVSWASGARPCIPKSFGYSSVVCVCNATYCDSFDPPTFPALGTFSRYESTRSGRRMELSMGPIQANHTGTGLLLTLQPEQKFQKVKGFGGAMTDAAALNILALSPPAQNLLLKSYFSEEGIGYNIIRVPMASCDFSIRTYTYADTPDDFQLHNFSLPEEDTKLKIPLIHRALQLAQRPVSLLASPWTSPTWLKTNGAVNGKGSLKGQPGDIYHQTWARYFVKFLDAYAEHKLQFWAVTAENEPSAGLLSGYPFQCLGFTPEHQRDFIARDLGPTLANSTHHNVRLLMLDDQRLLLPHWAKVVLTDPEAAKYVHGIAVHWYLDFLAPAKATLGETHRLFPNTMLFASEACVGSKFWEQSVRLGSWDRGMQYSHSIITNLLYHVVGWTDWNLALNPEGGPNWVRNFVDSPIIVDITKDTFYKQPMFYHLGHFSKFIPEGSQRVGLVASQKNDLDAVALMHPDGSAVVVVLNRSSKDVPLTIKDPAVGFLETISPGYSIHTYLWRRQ
Summary of the method: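 Normal human glucocerebrosidase (0.2 nM) with blue fluorogenic substrate (80 uM final) in citrate/phosphate pH 5.9 with 10mM sodium taurocholate, 0.01% tween-20; 40 min RT, NaOH/glycine stop; fluorescence Ex 365/Em 440; AC50 from a titration from 0.6 nM upwards.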

[2] = AP1 Signaling Pathway (AID 357; active means well fitted curve in either direction with a large enough effect, not every such curve was filed as active;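 further: ME-180 reporter cells stimulated with EGF at its EC50 level; on the % scale 0 is the no-effect control and ±100 the full control effect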); conditions: ME-180 AP-1-bla reporter, EGF-induced, beta-lactamase ratio, 5 h; at 7.69 µM (top of the series) unless noted
Summary of the method: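 AP-1-bla ME-180 cells, Opti-MEM + 0.5% dialyzed FBS, plated overnight 37 °C. Cpd titration + EC50 EGF, 5 h 37 °C. CCF4 2.5 h RT; ex 405, em 460/530 ratio → %activity, AC50.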

[3] = NFAT Signaling Pathway (AID 444; active means well fitted curve in either direction with a large enough effect, not every such curve was filed as active;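 further: carbachol stimulus at about its EC50 of 1 µM final; on the % scale 0 is the no-effect control and ±100 the full control effect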); conditions: Jurkat NFAT-bla M1, carbachol, beta-lactamase ratio, 5 h; at 7.69 µM (top of the series) unless noted
Summary of the method: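 Jurkat cells with NFAT-driven β-lactamase reporter and co-expressed M1 receptor, stimulated with carbachol (final 1 uM, ~EC50), compound titration, 5 h at 37 °C. CCF4 loaded 1 h at RT; 460/530 nm ratio gave %activity and AC50.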

[4] = Stat Signaling Pathway (AID 446; active means well fitted curve in either direction with a large enough effect, not every such curve was filed as active;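 further: ME-180 cervical cancer cells given 40 pM IL-6 alongside compound; SIE-controlled beta-lactamase reporter measured as 460/530 nm FRET emission ratio; on the % scale 0 is the no-effect control and ±100 the full control effect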); conditions: ME-180 (cervical carcinoma) SIE beta-lactamase reporter, IL-6 stimulated, 5 h; at 7.69 µM (top of the series) unless noted
Summary of the method: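 FRET read-out (405 nm excitation, 460/530 nm emission) of a beta-lactamase reporter under a STAT-inducible element in ME-180 cervical carcinoma cells. Cells with compound receive 40 pM IL-6 for 5 h. Values are normalised to AC90 stimulation and AC90 JAK-inhibitor controls.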

[5] = biological target: Glucocorticoid receptor (Homo sapiens) (UniProt P04150); assay: GR-GFP Redistribution (AID 450;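 active means compounds whose dose series gives a full or clear partial fitted curve of increased nuclear translocation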; further: potency means the concentration at half of the fitted maximal effect); conditions: U2OS GR-GFP nuclear translocation, laser cytometry, 2 h
Glucocorticoid receptor (Homo sapiens), sequence (P04150 whole entry, looked up, the tested form may be a part): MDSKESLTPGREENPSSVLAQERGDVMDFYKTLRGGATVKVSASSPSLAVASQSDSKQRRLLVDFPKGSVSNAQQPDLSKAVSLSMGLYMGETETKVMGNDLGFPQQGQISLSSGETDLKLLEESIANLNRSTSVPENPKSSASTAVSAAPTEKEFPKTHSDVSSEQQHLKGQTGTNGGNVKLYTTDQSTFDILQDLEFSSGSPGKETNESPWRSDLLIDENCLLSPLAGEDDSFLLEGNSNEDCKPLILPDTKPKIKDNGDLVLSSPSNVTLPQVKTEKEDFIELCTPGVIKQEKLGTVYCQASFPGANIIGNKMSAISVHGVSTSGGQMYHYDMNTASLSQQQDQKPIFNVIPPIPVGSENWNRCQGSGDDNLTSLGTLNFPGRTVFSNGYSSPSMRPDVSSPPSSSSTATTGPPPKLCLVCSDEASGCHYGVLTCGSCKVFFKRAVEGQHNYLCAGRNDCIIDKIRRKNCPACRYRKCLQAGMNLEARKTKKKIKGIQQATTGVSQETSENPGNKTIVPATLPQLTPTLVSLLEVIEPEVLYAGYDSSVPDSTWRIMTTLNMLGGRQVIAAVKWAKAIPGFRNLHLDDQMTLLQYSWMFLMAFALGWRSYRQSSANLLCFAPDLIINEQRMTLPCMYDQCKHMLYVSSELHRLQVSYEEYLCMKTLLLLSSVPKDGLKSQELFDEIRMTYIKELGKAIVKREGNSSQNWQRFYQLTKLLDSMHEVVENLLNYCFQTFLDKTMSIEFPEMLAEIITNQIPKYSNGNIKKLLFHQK

[6] = biological target: Glucocorticoid receptor (Homo sapiens) (UniProt P04150); assay: GR-EFC Redistribution (AID 451; calls by dose curve; further: potency means the concentration at half of the fitted maximal effect); conditions: CHO-K1 GR-EFC translocation, beta-gal luminescence, 2 h
Summary of the method: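 CHO-K1 cells expressing nuclear EA and GR-ED fragments of b-gal; compounds titrated up to 46 uM final, 2 h at 37 C. GR nuclear translocation read as complemented b-gal luminescence after 1 h RT detection.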

[7] = biological target: Mitogen-activated protein kinase 10 (Mus musculus) (UniProt Q61831); assay: JNK3 AlphaScreen Assay (AID 530; active means well fitted curve in either direction with a large enough effect, not every such curve was filed as active;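 further: kinase came from lysate of stimulated human HepG2 cells; signal reports phosphorylation of biotinylated GST-cJun 1-79 at Ser73 with 10 µM ATP; on the % scale 0 is the no-effect control and ±100 the full control effect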); conditions: JNK3 lysate, c-Jun phosphorylation; series mostly up to 57.1 µM
Summary of the method: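 Activity was read by AlphaScreen after JNK3-containing HepG2 lysate (cytokine pre-activated) phosphorylated biotinylated GST-cJun with 10 uM ATP at room temperature. Phospho-Ser73 cJun antibody with Protein-A acceptor beads provided detection.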

[8] = biological target: 3',5'-cyclic-AMP phosphodiesterase 4B (Homo sapiens) (UniProt Q07343); assay: qHTS Assay for Inhibitors of PDE-IV (AID 607; active means well fitted activation curve with a large enough effect in the main read-out, with a control signal flat, not every such curve was filed as active; further: % of control where 0% means no effect); conditions: HEK293 ACTOne CNG channel cells, membrane potential fluorescence; series mostly up to 22.9 µM
3',5'-cyclic-AMP phosphodiesterase 4B (Homo sapiens), sequence (Q07343 whole entry, looked up): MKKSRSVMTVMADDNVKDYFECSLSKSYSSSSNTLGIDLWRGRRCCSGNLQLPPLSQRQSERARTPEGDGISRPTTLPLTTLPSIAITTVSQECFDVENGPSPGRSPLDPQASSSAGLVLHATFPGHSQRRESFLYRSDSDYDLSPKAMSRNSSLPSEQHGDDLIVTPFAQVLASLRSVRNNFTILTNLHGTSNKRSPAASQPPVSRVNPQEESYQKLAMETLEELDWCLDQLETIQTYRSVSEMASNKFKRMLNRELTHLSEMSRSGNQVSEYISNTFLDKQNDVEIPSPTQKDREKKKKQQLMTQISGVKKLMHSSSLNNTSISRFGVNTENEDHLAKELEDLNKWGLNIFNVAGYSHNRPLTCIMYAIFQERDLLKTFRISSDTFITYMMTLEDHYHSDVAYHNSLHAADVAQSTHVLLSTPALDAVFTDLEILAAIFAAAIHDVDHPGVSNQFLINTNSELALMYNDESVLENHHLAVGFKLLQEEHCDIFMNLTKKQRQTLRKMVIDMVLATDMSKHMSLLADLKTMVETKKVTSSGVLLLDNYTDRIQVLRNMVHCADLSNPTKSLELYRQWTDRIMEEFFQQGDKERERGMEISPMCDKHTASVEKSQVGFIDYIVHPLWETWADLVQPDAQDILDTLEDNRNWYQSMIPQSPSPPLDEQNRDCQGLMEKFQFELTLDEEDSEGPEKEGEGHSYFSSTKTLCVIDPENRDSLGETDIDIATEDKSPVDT
Summary of the method: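 Cell-based read-out of cAMP via a modified cyclic nucleotide-gated channel and membrane potential dye (535/590 nm) in HEK293 cells expressing PDE4 endogenously. Compounds tested up to 22.9 uM final; 100 uM RO 20-1724 reference.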

[9] = qHTS Assay for Lipid Storage Modulators (AID 1519; calls by dose curve); conditions: Drosophila S3 cells, BODIPY lipid droplet/cell ratio, laser cytometry, cells loaded with oleic acid; for activity change, negative = inhibition: at 57.5 µM (top of the series)
Summary of the method: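 Cells seeded at 5,000 per well were treated with compounds over a concentration series and loaded with oleic acid (400 uM, as added). Lipid droplet fluorescence (488 nm excitation, 500-530 nm channel) was read by laser-scanning cytometry and normalized to 20 uM Triacsin C.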

[10] = biological target: Dual specificity protein kinase CLK4 (Homo sapiens) (UniProt Q9HAZ1); assay: qHTS Assay for Inhibitors of CDC-like Kinase 4 (ADP-FP Assay) (AID 1795); conditions: Transcreener ADP fluorescence polarization; series mostly up to 50 µM;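 further: recombinant human CLK4 phosphorylating RS repeat peptide at 1 µM ATP; on the % scale 0 is the no-effect control and ±100 the full control effect; nearly all actives have a fitted effect of over 60% in size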
Dual specificity protein kinase CLK4 (Homo sapiens), sequence (Q9HAZ1 whole entry, looked up): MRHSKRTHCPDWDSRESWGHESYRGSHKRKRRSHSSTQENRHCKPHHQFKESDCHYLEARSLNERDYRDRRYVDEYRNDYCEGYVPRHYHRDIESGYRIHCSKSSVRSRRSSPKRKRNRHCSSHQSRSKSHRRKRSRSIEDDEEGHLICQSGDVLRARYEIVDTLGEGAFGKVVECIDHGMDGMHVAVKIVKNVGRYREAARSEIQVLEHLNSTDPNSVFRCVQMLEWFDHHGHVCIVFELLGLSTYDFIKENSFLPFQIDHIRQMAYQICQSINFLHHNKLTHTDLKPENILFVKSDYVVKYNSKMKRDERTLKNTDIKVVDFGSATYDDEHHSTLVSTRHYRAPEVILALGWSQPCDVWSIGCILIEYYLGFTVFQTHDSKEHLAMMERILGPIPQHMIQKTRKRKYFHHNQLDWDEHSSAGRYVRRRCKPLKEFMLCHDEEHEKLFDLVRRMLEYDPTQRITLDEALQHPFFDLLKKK
Summary of the method: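 Recombinant Clk4 (6.25 nM) phosphorylated 100 uM RS repeat peptide with 1 uM ATP in 25 mM Tris pH 7.5, 10 mM MgCl2, 0.5 mM EGTA, 2.5 mM DTT, 0.01% Triton X-100 for 1 h. ADP was detected by Transcreener ADP2 competitive fluorescence polarization after 30 min at room temperature.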

[11] = biological target: Ubiquitin carboxyl-terminal hydrolase 1 (Homo sapiens) (UniProt O94782); assay: Inhibitors of USP1/UAF1: Pilot qHTS (AID 504865); conditions: purified USP1/UAF1, Ub-rhodamine cleavage fluorescence; series mostly up to 54.9 µM;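 further: rhodamine fluorescence freed from ubiquitin-rhodamine substrate followed over time; top concentration of the series differs between compounds; on the % scale 0 is the no-effect control and ±100 the full control effect; nearly all actives have a fitted effect of over 35% in size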
Ubiquitin carboxyl-terminal hydrolase 1 (Homo sapiens), sequence (O94782 whole entry, looked up): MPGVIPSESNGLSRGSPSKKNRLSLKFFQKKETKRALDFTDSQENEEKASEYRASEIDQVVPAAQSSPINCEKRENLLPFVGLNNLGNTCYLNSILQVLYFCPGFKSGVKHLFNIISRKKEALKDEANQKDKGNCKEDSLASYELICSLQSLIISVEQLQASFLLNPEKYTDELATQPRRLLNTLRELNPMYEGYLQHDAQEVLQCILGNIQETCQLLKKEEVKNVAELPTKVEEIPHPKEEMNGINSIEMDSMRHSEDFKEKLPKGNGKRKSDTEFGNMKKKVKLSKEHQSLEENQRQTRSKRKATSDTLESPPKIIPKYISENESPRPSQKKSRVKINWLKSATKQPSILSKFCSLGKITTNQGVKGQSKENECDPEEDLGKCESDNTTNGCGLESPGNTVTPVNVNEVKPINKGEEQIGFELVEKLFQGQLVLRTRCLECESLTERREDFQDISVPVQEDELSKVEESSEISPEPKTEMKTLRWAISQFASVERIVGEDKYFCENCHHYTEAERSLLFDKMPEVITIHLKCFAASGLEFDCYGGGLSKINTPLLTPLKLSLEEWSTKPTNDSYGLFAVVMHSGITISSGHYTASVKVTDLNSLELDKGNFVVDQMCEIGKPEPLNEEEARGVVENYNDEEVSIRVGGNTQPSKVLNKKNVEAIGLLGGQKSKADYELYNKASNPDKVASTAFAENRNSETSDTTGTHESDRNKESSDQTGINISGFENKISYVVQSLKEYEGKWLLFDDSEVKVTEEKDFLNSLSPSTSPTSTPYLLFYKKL
Summary of the method: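 USP1/UAF1 complex at 1 nM preincubated 15 min at room temperature with compound, then Ub-Rho substrate added at 150 nM final. Fluorescence (480/540 nm) read kinetically in 50 mM HEPES pH 7.8, 0.5 mM EDTA, 1 mM TCEP, 0.1 mg/ml BSA, 0.01% Tween-20.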

[12] = Primary qHTS for small molecule stabilizers of the endoplasmic reticulum resident proteome: Secreted ER Calcium Modulated Protein (SERCaMP) assay (AID 1508630); conditions: SH-SY5Y GLuc-SERCaMP (Gaussia luciferase released on ER calcium loss) secretion, thapsigargin, luminescence; series mostly up to 38.4 µM; further: on the % scale 0 is the no-effect control and ±100 the full control effect
Summary of the method: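 The SH-SY5Y reporter protocol was run at 3 concentrations up to 38.3 uM (primary) or 11 concentrations (follow-up): 16 h compound, 100 nM thapsigargin for 4 h, then extracellular luciferase luminescence.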

[13] = biological target: Cytochrome P450 1A2 (Homo sapiens) (UniProt P05177); assay: p450-cyp1a2 (AID 410; calls by dose curve; further: potency means the concentration at half of the fitted maximal effect); conditions: recombinant CYP1A2, luciferin-ME demethylation, luminescence; series mostly up to 57 µM
Cytochrome P450 1A2 (Homo sapiens), sequence (P05177 whole entry, looked up): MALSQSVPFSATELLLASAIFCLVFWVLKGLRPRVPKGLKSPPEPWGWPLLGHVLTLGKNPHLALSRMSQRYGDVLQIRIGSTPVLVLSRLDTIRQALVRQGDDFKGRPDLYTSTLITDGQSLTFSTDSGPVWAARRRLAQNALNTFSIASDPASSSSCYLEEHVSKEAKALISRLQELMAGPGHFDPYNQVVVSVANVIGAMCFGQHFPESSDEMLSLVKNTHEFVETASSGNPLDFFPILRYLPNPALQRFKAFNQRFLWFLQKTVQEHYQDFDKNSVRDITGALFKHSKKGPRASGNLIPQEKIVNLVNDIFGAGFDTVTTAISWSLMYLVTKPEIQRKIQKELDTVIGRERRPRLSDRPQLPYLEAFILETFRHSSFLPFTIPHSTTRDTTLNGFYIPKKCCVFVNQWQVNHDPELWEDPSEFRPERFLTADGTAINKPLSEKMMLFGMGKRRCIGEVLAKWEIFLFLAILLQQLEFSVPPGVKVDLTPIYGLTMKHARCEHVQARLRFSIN
Summary of the method: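 Luminescent demethylation readout: Luciferin-ME (100uM, equal to Km) turned over by 20nM CYP1A2 for 60 min at room temperature after NADPH regeneration addition, following 10 min compound preincubation. Normalization used 57 uM furafylline as full inhibition.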

[14] = biological target: Cytochrome P450 2C9 (Homo sapiens) (UniProt P11712); assay: qHTS Assay for Inhibitors and Substrates of Cytochrome P450 2C9 (AID 883); conditions: recombinant CYP2C9, luciferin-H luminescence, 60 min; series mostly up to 57.1 µM; further: on the % scale 0 is the no-effect control and ±100 the full control effect; nearly all actives have a fitted effect of over 60% in size
Summary of the method: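 Human CYP2C9 (10nM) with Luciferin-H at 100uM (its KM) in 25mM KPO4; compound preincubated 10 min at 37C, then NADPH regeneration for 60 min at 37C. Luciferin read by luminescence after detection reagent; normalized to 57uM sulphaphenazole as full inhibition.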

[15] = biological target: Cytochrome P450 3A4 (Homo sapiens) (UniProt P08684); assay: qHTS Assay for Inhibitors and Substrates of Cytochrome P450 3A4 (AID 884); conditions: recombinant CYP3A4, Luciferin-PPXE luminescence; series mostly up to 57.1 µM; further: potency means the concentration at half of the fitted maximal effect; nearly all actives have a fitted effect of over 50% in size
Cytochrome P450 3A4 (Homo sapiens), sequence (P08684 whole entry, looked up): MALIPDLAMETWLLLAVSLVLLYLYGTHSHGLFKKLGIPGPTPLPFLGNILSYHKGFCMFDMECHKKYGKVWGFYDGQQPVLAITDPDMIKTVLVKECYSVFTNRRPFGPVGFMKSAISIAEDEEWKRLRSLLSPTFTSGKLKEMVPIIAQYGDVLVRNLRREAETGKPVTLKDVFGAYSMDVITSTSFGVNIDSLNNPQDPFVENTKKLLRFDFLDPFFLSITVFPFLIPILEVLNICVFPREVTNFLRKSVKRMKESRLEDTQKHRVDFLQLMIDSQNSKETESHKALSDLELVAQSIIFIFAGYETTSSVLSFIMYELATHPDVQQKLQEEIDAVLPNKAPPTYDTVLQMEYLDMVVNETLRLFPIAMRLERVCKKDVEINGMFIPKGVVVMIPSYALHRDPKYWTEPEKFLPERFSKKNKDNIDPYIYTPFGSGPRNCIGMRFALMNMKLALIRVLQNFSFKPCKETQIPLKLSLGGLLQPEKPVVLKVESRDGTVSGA
Summary of the method: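 Luminescent readout of luciferin produced by CYP3A4 (20 nM) dealkylation of Luciferin-PPXE, 25 uM (its KM). NADPH-driven reaction ran 60 min at RT after 10 min compound preincubation; data scaled to 57 uM ketoconazole as 100% inhibition.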

[16] = biological target: Cytochrome P450 3A4 (Homo sapiens) (UniProt P08684); assay: qHTS Assay for Activators of Cytochrome P450 3A4 (AID 885); conditions: recombinant CYP3A4, Luciferin-PPXE luminescence, 60 min; series mostly up to 57.1 µM; further: nearly all actives have a fitted effect of over 65% in size
Summary of the method: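 Luminescent readout of luciferin formed from 25 uM Luciferin-PPXE (KM level) by 20 nM CYP3A4 in 200 mM KPO4, with 60 min NADPH-driven reaction at room temperature after 10 min compound exposure. Ketoconazole (57 uM) defined 100% inhibition.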

[17] = biological target: Cytochrome P450 2C19 (Homo sapiens) (UniProt P33261); assay: qHTS Assay for Inhibitors and Substrates of Cytochrome P450 2C19 (AID 899); conditions: recombinant CYP2C19, luciferin-H EGE luminescence; series mostly up to 57.1 µM; further: potency means the concentration at half of the fitted maximal effect; nearly all actives have a fitted effect of over 60% in size
Cytochrome P450 2C19 (Homo sapiens), sequence (P33261 whole entry, looked up): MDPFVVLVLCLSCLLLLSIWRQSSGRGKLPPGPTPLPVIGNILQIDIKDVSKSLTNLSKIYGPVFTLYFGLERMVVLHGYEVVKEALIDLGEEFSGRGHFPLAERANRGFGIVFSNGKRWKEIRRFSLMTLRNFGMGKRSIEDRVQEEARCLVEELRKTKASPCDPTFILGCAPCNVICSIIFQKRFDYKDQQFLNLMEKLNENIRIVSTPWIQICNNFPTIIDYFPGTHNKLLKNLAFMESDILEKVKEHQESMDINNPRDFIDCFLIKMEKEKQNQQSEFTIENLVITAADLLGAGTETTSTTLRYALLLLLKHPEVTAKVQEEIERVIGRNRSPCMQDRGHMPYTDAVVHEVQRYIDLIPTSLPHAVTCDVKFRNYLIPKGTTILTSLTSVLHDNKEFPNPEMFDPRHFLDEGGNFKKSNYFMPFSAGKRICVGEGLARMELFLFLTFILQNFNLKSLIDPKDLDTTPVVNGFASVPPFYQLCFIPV
Summary of the method: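 5 nM human CYP2C19 with 10uM Luciferin-H EGE (at KM) in 50mM KPO4, compound preincubated 10 min at 37C, then NADPH regeneration for 60 min at 37C. Luciferin read by luminescence after detection reagent; normalized to 57uM ketoconazole as full inhibition.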

[18] = Confirmation and Secondary Assay for Modulators of Hemoglobin Beta Chain Splicing at IVS2 654 locus (AID 910); conditions: HeLa EGFP-654 splicing reporter, GFP fluorescence, 48 h; series mostly up to 38.3 µM;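 further: HeLa cells stably carrying EGFP split by mutant beta-globin IVS2-654 intron; % of control where 0% means no effect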
Summary of the method: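 HeLa cells stably expressing EGFP interrupted by β-globin IVS2-654 intron, seeded overnight in Opti-MEM/2% FCS, then treated 2 days at 37 °C. Restored splicing read as total peak GFP intensity per well by laser scanning cytometry (488 nm excitation, 500–520 nm emission); 500 nM antisense PNA as control.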

[19] = Confirmation and Secondary Assay for Modulators of Hemoglobin Beta Chain Splicing at IVS2 705 locus (AID 930); conditions: HeLa EGFP-705 splicing reporter, GFP fluorescence, 48 h; series mostly up to 38.3 µM;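 further: HeLa cells stably expressing the EGFP-705 splicing reporter; GFP fluorescence per well restored by corrected splicing of the IVS2-705 intron in EGFP; % of control where 0% means no effect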
Summary of the method: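 Secondary splice-site specificity test uses HeLa expressing CMV-driven EGFP interrupted by IVS2-705; cells were treated 2 days at 37C with 500 nM antisense PNA as positive control.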

[20] = measured here: cell count channel max response
[21] = measured here: lipid channel max response

N#Cc1ccccc1-c1nc(NCCN2CCOCC2)c2ccccc2n1
Potency [1]: > 11.4 µM (inactive) | activity change, negative = inhibition [2]: 1.04% (inactive) | activity change, negative = inhibition [3]: -3.19% (inactive) | activity, negative = inhibition [4]: 2.02% (inactive) | Potency [5]: > 46 µM (inactive) | Potency [6]: > 46 µM (inactive) | outcome [7]: inactive | Potency [8]: inactive | activity change, negative = inhibition [9]: 4.61% (inactive) | max response [9, 20]: 14.8% | max response [9, 21]: 18.6% | Potency [10]: inactive | Potency [11]: inactive | Potency [12]: inactive

COc1ccc(CNc2ncncc2-c2cccnc2)c(OC)c1
Potency [1]: > 11.4 µM (inactive) | activity change, negative = inhibition [2]: 3.11% (inactive) | Potency [13]: 3.16 µM (active) | activity change, negative = inhibition [3]: 4.08% (inactive) | activity, negative = inhibition [4]: 0.586% (inactive) | Potency [5]: > 46 µM (inactive) | outcome [7]: inactive | Potency [8]: inactive | activity change, negative = inhibition [14]: 26.1% [at 2.29 µM] (inactive) | Potency [15]: 0.501 µM (active) | Potency [16]: inactive | activity change, negative = inhibition [9]: 4.88% (inactive) | max response [9, 20]: 18.2% | max response [9, 21]: 22.7% | Potency [10]: inactive | Potency [11]: inactive | Potency [12]: inactive

COc1ccccc1-c1cncnc1Nc1ccc(F)cc1
Potency [1]: > 11.4 µM (inactive) | activity change, negative = inhibition [2]: -12.4% (inactive) | Potency [13]: 7.94 µM (active) | activity change, negative = inhibition [3]: 1.41% (inactive) | activity, negative = inhibition [4]: 4.34% (inactive) | Potency [5]: > 46 µM (inactive) | Potency [6]: > 46 µM (inactive) | outcome [7]: inactive | Potency [8]: inactive | Potency [15]: 0.158 µM (active) | Potency [16]: inactive | Potency [17]: 5.01 µM (active) | outcome [18]: inactive | outcome [19]: inactive | activity change, negative = inhibition [9]: 10.5% (inactive) | max response [9, 20]: 9.46% | max response [9, 21]: 20.1% | Potency [11]: inactive | Potency [12]: inactive

COc1ccc2[nH]cc(CCNc3ncncc3-c3c(C)noc3C)c2c1
Potency [1]: > 11.4 µM (inactive) | activity change, negative = inhibition [2]: -11.4% (inactive) | Potency [13]: 12.6 µM (active) | activity change, negative = inhibition [3]: -0.0502% (inactive) | activity, negative = inhibition [4]: -10.2% (inactive) | Potency [5]: > 46 µM (inactive) | Potency [6]: > 46 µM (inactive) | outcome [7]: inactive | Potency [8]: inactive | Potency [15]: 0.794 µM (active) | Potency [16]: inactive | Potency [17]: 3.16 µM (active) | activity change, negative = inhibition [9]: 7.61% (inactive) | max response [9, 20]: 11.1% | max response [9, 21]: 18.3% | Potency [10]: inactive | Potency [11]: inactive | Potency [12]: inactive

Cc1noc(C)c1-c1ccc2ncnc(NC3CCNCC3)c2c1
Potency [1]: > 11.4 µM (inactive) | activity change, negative = inhibition [2]: 17.3% (inactive) | Potency [13]: 31.6 µM (active) | activity change, negative = inhibition [3]: -27.4% (inactive) | activity, negative = inhibition [4]: 10.3% (inactive) | Potency [5]: > 46 µM (inactive) | Potency [6]: > 46 µM (inactive) | outcome [7]: inactive | Potency [8]: inactive | activity change, negative = inhibition [9]: 2.83% (inactive) | max response [9, 20]: 3.61% | max response [9, 21]: 2.68% | Potency [11]: inactive | Potency [12]: inactive
